Assay outcomes as filed in PubChem.
Rows were chosen to be rich in hits. Some 2.7% of all compounds tested hit in one or more screens of this group.
GSIS activator: GLuc luminescence reporter in INS-1E cells, primary screen for activators of glucose-dependent secretion of insulin. INS-1E GLuc reporter insulin secretion, 2-3 h. activation, % at 16.6 µM. 370,000 compounds, 0.61% hits;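 active = lowest replicate activation of at least 40%, so every replicate reaches that level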
HIV Env fusion: inhibitors of HIV-1 Env-driven cell-cell fusion, primary screen, HeLa-JRFL effector, CEM21 target cells, luciferase; inhibition, % at 12.3 µM; 360,000 compounds, 1.1% hits;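 active = mean replicate inhibition score of at least 50 and every replicate individually at or above 50; inconclusive = only one of the two criteria met; inactive = mean below 50 and not all replicates reaching 50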
Wnt act: Wnt/beta-catenin pathway activators, primary screen, cell-based, plate reader, single point | Wnt/beta-catenin reporter cell assay, activator | activation, % at 9.35 µM | 300,000 compounds, 1.2% hits | AID 743398, 2014; in the data active = activation above about 30%, passing the limit was not always enough; inconclusive = no clear call, values can overlap the other calls
CFTR F508del cor: F508del CFTR correction, initial screen, CFBE line, single point; 350,000 compounds, 0.36% hits; AID 720511, 2013; CFBE cells, YFP halide quenching; stimulated with forskolin plus potentiator P3; % fluorescence drop versus neutral controls; activity (quench increase), % at 7.58 µM;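 active = mean added fluorescence quench of at least 8% versus neutral control, with both replicates also reaching 8%; inconclusive = only one of the mean or replicate conditions met; inactive = mean below 8% and not both replicates reaching 8%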;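 also: cells transiently co-express mutant CFTR-F508del with the halide-sensitive YFP; corrector assay measuring rescue of mutant channel to the surface after 24 h compound exposure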
MITF act: activators of MITF-driven TRPM1 promoter reporter, primary screen, cell-based, SK-MEL-5, luciferase, single point. SK-MEL-5 TRPM1-promoter luciferase, 24 h; % of positive control, neutral wells = 0. activation, % at 12.5 µM. 300,000 compounds, 0.75% hits. AID 588334, 2011;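 active = mean activation of at least 80% with every replicate also reaching 80%; inconclusive = mean reaches 80% but some replicate falls short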
A number is an active result; 0 = inactive; ? = inconclusive; - = no result shown; ! = a repeat was not active; [ ] = dose if it differs, or a comment.

SMILES	GSIS activator	HIV Env fusion	Wnt act	CFTR F508del cor	MITF act
Cc1ccc(NC(=O)ON=C2CCCC2)cc1	0	-	0	0	97
CCCCNC(=O)C[C@H]1C[C@@]2(C(=O)OC)C(=C[C@H](C(C)(C)C)O[C@@H]2C)N(Cc2ccc3c(c2)OCO3)C1=O	0	82	0	0	-
Fc1cccc(CN2C[C@@H]3N[C@H](C2)C3c2ccc(/C=C/c3ccccc3)cc2)c1 (stereo not given in full)	471!	-	-	0	-
Cc1ccccc1CN(C)Cc1cc(=O)oc2c(C)c(C)ccc12	92.8	0	0	0	0
Cc1ccc(S(=O)(=O)N[C@@H]2CC[C@H](CCNC(=O)c3ccccc3F)O[C@H]2CO)cc1	0	66.3[16.7 µM]	-	0	-
O=C(C[C@H]1C[C@H]2c3cc(NS(=O)(=O)c4ccc(F)cc4)ccc3O[C@H]2[C@@H](CO)O1)NCc1ccc(Oc2ccccc2)cc1	0	0	-	0	-
O=C(COC(=O)c1cccc(S(=O)(=O)N2CCOCC2)c1)NCc1ccccc1	-	68	0	0	0
CCOP(=O)(OCC)c1nc(-c2cccc3ccccc23)oc1NCCc1ccc(OC)cc1	0	62.7	0	0	0
COc1ccc(NC(=O)N[C@@H]2CC[C@@H](CCn3cc(-c4ccc(F)cc4)nn3)O[C@@H]2CO)cc1	0	0	-	9.2	-
C[C@H](CO)N1C[C@H](C)[C@H](CN(C)CC2CCCCC2)Oc2c(NC(=O)c3ccncc3)cccc2C1=O	0	0	-	0	-
COCc1c(C(=O)Nc2nc(C)cs2)oc2ccccc12	0	0	0	0	0
Clc1nc2ccccc2cc1/C=N/Nc1nc2ccccc2[nH]1	0	0	63	0	0
N#Cc1sc2nc3c(c(-c4ccco4)c2c1N)CCCC3	-	-	-	-	0
Cc1ccc(NC(=O)CC2NCCNC2=O)cc1 (stereo not given)	-	-	-	-	0
COc1ccccc1OC(C)C(=O)Nc1nc(-c2ccc(S(=O)(=O)N3CCOCC3)cc2)cs1 (stereo not given)	-	60	0	-	0
CC(C)Cn1nc(NC(=O)c2ccco2)c2cc3ccccc3nc21	74	0	0	0	0
Cc1ccccc1NC(=O)Nc1ccc2c(c1)C(=O)N(C)[C@H]1CC[C@@H](CC(=O)NCC3CC3)O[C@@H]1CO2	0	-	-	0	-
CNC(=S)N/N=C/c1ccc(N(C)C)cc1	0	0	48	0	-
O=C(Nc1ccc(N2CCN(C(=O)c3ccc(Cl)cc3)CC2)cc1)c1ccc2c(c1)OCCO2	0	86	0	-	0
CN(C)CC(=O)Nc1ccc2c(c1)[C@H]1C[C@@H](CC(=O)N3CCCCC3)O[C@@H](CO)[C@H]1O2	0	0	-	0	-
O=C(C[C@@H]1C[C@H]2c3cc(NC(=O)Nc4ccccc4)ccc3O[C@H]2[C@@H](CO)O1)NCCN1CCCCC1	0	0	-	0	-
O=C(Nc1nc2c(s1)CCCC2)c1ccc2ncsc2c1	-	0	42	0	-
CN(Cc1ccco1)c1ncnc2ccc(-c3ccc4c(ccn4C)c3)cc12	0	0	0	14	0
Cc1ccc(C)c(OCC(=O)N/N=C/c2c(C)nn(-c3ccccc3)c2Cl)c1C	296.8	0	0	-	0
C[C@@H]1CN([C@H](C)CO)C(=O)c2cc(C3=CCCCC3)cnc2O[C@@H]1CN(C)C(=O)CN1CCOCC1	0	0	-	0	-
SMILES	GSIS activator	HIV Env fusion	Wnt act	CFTR F508del cor	MITF act
C/C=C/c1cnc2c(c1)C(=O)N([C@H](C)CO)C[C@@H](C)[C@@H](CN(C)C(=O)Nc1ccc(OC)cc1)O2	0	0	-	0	-
C[C@@H]1CN([C@@H](C)CO)C(=O)Cc2cc(NC(=O)Cc3cn(C)c4ccccc34)ccc2O[C@H]1CN(C)CC1CCCCC1	0	0	-	0	-
O=[N+]([O-])c1ccccc1OCCCn1cnc2ccccc21	0	0	0	0	104
Cc1ccc(NC2=C/C(=N/S(=O)(=O)c3cccs3)c3ccccc3C2=O)cc1C	0	0	0	-	0
CCCNC(=O)C[C@H]1CC[C@H]2[C@H](COc3ccc(NC(=O)Cc4ccccc4)cc3C(=O)N2C)O1	0	0	-	0	-
Brc1ccccc1/C=N/Nc1ccccn1	0	0	0	0	0
O=[N+]([O-])c1nn(-c2ccc3c(c2)OCCO3)n(O)c1=NC1CCCC1	0	0	33	-	-
O=C(Nc1ccc(N2CCN(C(=O)c3ccccc3)CC2)cc1)c1ccc2c(c1)OCCO2	0	-	0	0	0
Cc1noc(C)c1S(=O)(=O)N(C)C[C@H]1Oc2ccc(NC(=O)Cc3ccccc3)cc2CC(=O)N([C@@H](C)CO)C[C@@H]1C	0	0	-	0	-
